Experimental data taken from PubChem BioAssay.
Unmarked numbers belong to inactive results. Activity calls are given as the source filed them.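 Rule for the calls: active = inhibition above the hit cutoff set in the earlier primary screen (cut at about 27% in these data); inactive = the rest.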

biological target: Protein phosphatase methylesterase 1 (Homo sapiens) (UniProt Q9Y570); experiment: human PME-1 methylesterase inhibition confirmation – biochemical, fluorescence polarization, FP-Rh probe, triplicate (AID 2171); conditions: recombinant PME-1, FP-Rh probe fluorescence polarization; at 5.9 µM; active compounds read high;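 note: 0% = enzyme with DMSO and 100% = wells lacking PME-1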
Sequence (Q9Y570 whole entry, looked up): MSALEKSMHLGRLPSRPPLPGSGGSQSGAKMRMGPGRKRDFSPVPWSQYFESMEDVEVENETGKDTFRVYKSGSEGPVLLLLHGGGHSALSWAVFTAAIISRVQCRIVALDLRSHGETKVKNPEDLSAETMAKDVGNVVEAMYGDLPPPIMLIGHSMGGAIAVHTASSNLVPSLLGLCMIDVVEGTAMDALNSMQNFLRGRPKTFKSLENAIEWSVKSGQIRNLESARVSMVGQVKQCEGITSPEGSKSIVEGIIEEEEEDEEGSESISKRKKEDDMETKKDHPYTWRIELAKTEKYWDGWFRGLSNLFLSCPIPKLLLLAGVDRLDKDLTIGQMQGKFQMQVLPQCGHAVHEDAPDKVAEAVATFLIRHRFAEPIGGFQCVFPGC

Structure (SMILES) | inhibition
O=c1cc(N2CCCCC2)c(-c2ccccc2)nn1Cc1c(Cl)cccc1Cl | 25.3%
C/C(=C\c1ccc2c(c1)OCO2)C1Nc2cccc3cccc(c23)N1 | 28.5% (active)
CCOc1cc(/C=C/c2ccc3cccc([N+](=O)[O-])c3n2)cc(Cl)c1O | -9.78%
O=C(N/N=C\c1ccc(COc2ccc([N+](=O)[O-])cc2)o1)c1cccc(Cl)c1 | 9.99%
O=c1[nH]n2c(=O)c3c([nH]c2c1N=Nc1cccc(Cl)c1)CCCC3 | 61.8% (active)
COc1cc(/C=N/NC(=O)c2cc3ccccc3[nH]2)ccc1O | 16.1%
Oc1nc(Nc2cccc(Cl)c2)sc1/C=C1\C=Nc2ccccc21 | 26.6% (active)
O=C(c1ccc2oc(CCCc3ccccc3)nc2c1)N1CCCC(CCCO)C1 (stereo not given) | 23.5%
COc1cccc(NC(=O)Nc2nnc(N3CCCCC3C)s2)c1 (stereo not given) | 50.6% (active)
C/C(=N\Nc1ccccc1C(=O)O)c1ccncc1 | 1.32%
COc1cccc(N=Nc2c(=O)[nH]n3c(=O)c4c([nH]c23)CCC4)c1 | 36.8% (active)
O=c1ccc2ccc(Oc3ccc([N+](=O)[O-])cc3[N+](=O)[O-])cc2o1 | 25.6%
COc1ccc(NS(=O)(=O)c2ccc(N/N=C(\C)c3ccncc3)c([N+](=O)[O-])c2)cc1 | 26.3% (active)
COc1cc(/C=N/NC(=O)C(Cc2c[nH]c3ccccc23)NC(=O)OCc2ccccc2)cc([N+](=O)[O-])c1O (stereo not given) | 15.4%
CC1(C)CC(=O)C2=C(C1)N1C(=C(C#N)C2c2ccc(Cl)cc2)N=C(N)c2ccccc21 (stereo not given) | 44% (active)
CC1CCCCN1S(=O)(=O)c1ccc(C(=O)Nc2ccccc2-c2nc3ccccc3[nH]2)cc1 (stereo not given) | 8.87%
CCOc1cc(-c2cc(-c3ccc(N)cc3)nc(N)c2C#N)ccc1O | 41.5% (active)
COc1ccc(/C=N/Nc2cc(C)nc(-n3nc(C)cc3C)n2)c(OC)c1 | 41.6% (active)
Cc1cc2c(N)cccc2nn1 | 7.9%
Oc1[nH]c2ccccc2c1C=Nc1ccc2c(c1)OCO2 | 23.6%

Structure (SMILES) | inhibition
Cc1cc(C(C#N)c2ccc(Cl)cc2)c(Cl)cc1NC(=O)c1cc(I)cc(I)c1O (stereo not given) | 47.6% (active)
COc1ccc(-c2sc(Nc3ccc(F)c(F)c3F)nc2CCC(=O)NN)cc1 | 24.1%
CCN(CC(=O)Nc1c(F)cccc1F)C(=O)CCc1ccc(OC)cc1 | 6.49%
Oc1ccc(N=Cc2ccc(-c3cccs3)s2)cc1 | 23.3%
Nc1cc(C(=O)O)c(N)c2c1C(=O)c1ccccc1C2=O | 96.8% (active)
O=C(COC(=O)c1cccc2c1C(=O)c1ccccc1C2=O)NC1CCCCC1 | 56.5% (active)
Cc1cc2c(N=O)c(NO)ccc2[nH]1 | 33.3% (active)
Cc1ccc(-c2nc(Nc3ccccc3)n[nH]2)cc1 | 48.5% (active)
Cc1ccsc1/C=N/n1c(-c2cc(-c3ccccc3)n[nH]2)n[nH]c1=S | 22%
O=C(O)c1cc(NN=C2c3ccccc3-c3ccccc32)ccc1Cl | 41.9% (active)
CC(Sc1nnc(NC2CCCCC2)s1)C(=O)Nc1ccc2c(c1)C(=O)c1ccccc1C2=O (stereo not given) | -4.4%
CCn1c(CSc2nnc(-c3ccncc3)n2CCOC)nc2cc(C(=O)O)ccc21 | 51.1% (active)
O=C(N/N=C/c1c[nH]c2ccccc12)c1cc(-c2ccc3ccccc3c2)n[nH]1 | 10.8%
O=C(CNc1ccccc1)N/N=C/c1c(O)ccc2ccccc12 | 17.1%
Nc1[nH]n(-c2ccccc2)c(=O)c1N=Nc1ccc2ncsc2c1 | 31.1% (active)
C/C(=N/NC(=O)c1cc2ccccc2cc1O)C1C(=O)c2ccccc2C1=O | 68.6% (active)
CCCOc1ccc(C2Nc3cccc4cccc(c34)N2)cc1 | 38.3% (active)
COC(=O)c1ccc(Sc2ccccc2NS(=O)(=O)c2ccc(C)cc2)nc1 | 25.9%
O=C(O)COc1ccccc1/C=N/Nc1ccc(S(=O)(=O)Nc2ccc(Cl)cc2)cc1[N+](=O)[O-] | 62.7% (active)
O=[N+]([O-])c1ccc(N/N=C/c2ccccc2O)cc1 | 10.8%
